These results are taken from PubChem BioAssay AID651821 (The Scripps Research Institute Molecular Screening Center, 2012).

SMILES strings stand for the structures. In all, about 370,000 compounds went through this assay and about 4,700 (1.3%) were called active. For the sample, actives were picked, then their nearest neighbours and some compounds at random. Unmarked numbers belong to inactive results.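 The calls were made as follows: active = inhibition above the plate cutoff, the mean of all test compounds on that plate plus 3 SD (cut at about 35% in these data); inactive = the rest.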

A short description of the test: small molecules binding CAG repeat RNA – biochemical, fluorescence, primary screen (AID 651821).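 Also: 0% = DMSO alone and 100% = 100 µM mitoxantrone as full dye displacement; higher means more dye released from RNA so lower well fluorescence.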 The note with it: r(CAG) RNA repeat, TO-PRO-1 dye displacement fluorescence; at 3 µM; hits give high values.
`NS(=O)(=O)c1ccc(NC(=O)COC(=O)C2(c3ccc(F)cc3)CCCC2)cc1`: the inhibition is 18.1%.

In the case of `O=C(COC(=O)c1ccc(O)cc1O)NNC(=O)c1cccs1`, the inhibition is 1.41%.

On to `CCc1nnc(NC(=O)[C@@H](NC(=O)c2cccc(C)c2)C(C)C)s1`, for which the inhibition was 2.27%.

Take `CCOC(=O)C1Nc2ccc(C(F)(F)F)cc2C2C=CCC12` (centres undefined): the inhibition was 60.5% (active).

In the case of `Nc1cccc(-c2cc(-c3ccccc3)nc(-c3cccc(N)c3)n2)c1`, the inhibition is 35.3% (active).

For the molecule `CC(=O)OC1CCC2(C)C(=CCC3C4CC(=O)N(O)C(=O)C4(C)CCC32)C1` (centres undefined), the inhibition is 5.82%.

For `COc1ccc(C2C(C#N)=C(N)Oc3n[nH]c(C)c32)cc1CN1CCN(c2ccc(F)cc2)CC1` (centres undefined), the inhibition is 0.94%.

In the case of `CCOC(=O)C1=C(C(=O)OCC)C2N(Cc3ccc(C#N)cc3)c3ccccc3[C@@]23C[C@@H](C(=O)OC)N(S(=O)(=O)c2ccc(F)cc2)C3=N1` (some centres undefined), the inhibition is 15.6%.

As for `O=S1(=O)c2c(cccc2N2CCCC2)O[C@H](COCc2ccccc2)CN1C1CC1`, the inhibition was 1.71%.

For the molecule `Cc1coc2cc3oc(=O)c(CCC(=O)O)c(C)c3cc12`, the inhibition was -1.41%.

As for `COc1ccc(CSc2nnc(-c3cccc(C)c3)n2C)cc1`, the inhibition is -0.02%.

Turning to `OC(c1ccccc1)c1nc(-c2cnc3ccccc3c2)cs1` (centres undefined), the inhibition is 16.2%.

As for `COC(=O)[C@]12C[C@H](CC(=O)NCCc3ccccc3OC)C(=O)N(Cc3ccccc3)C1=C[C@H](C(C)C)O[C@@H]2C1CC1`, the inhibition was 0.77%.

With `CC1CCCCN1S(=O)(=O)c1ccc(C(=O)Nc2nnc(-c3cccs3)o2)cc1` (centres undefined), the inhibition was 49% (active).

Regarding `CC(CCN1CCC(C(O)(c2ccccc2)c2ccccc2)CC1)Oc1ccc([N+](=O)[O-])cc1Cl` (centres undefined), the inhibition is 2.17%.

In the case of `O=C(CCS(=O)(=O)c1ccccc1)Nc1ccc(Cl)c(Cl)c1`, the inhibition is 5.15%.

Consider `C=CCNc1nc(N)c(C(=C(C#N)C#N)c2ccccc2)s1`, for which the inhibition is 35.8% (active).

Consider `CCCC[C@H]1C2CC(OC(=O)NCc3ccccc3)C(C2)[C@H]2CCCCN21` (some centres undefined), for which the inhibition was 2.74%.

For `O=C(CSc1nnc(-c2cccc(Cl)c2)n1Cc1ccco1)Nc1ccc(OCc2ccccc2)cc1`, the inhibition was 8.04%.

Take `CSC1=NN(c2ccccc2)CN(c2ccccc2)N1C`: the inhibition is 0.22%.

Regarding `CCOc1c(Br)cc(/C=C2\C(=O)N(CCC#N)N=C2C)cc1OC`, the inhibition was 16.2%.

On to `CCOCCCNC(=O)C(NC(=O)Cc1c[nH]c2ccccc12)c1ccc(OC)cc1` (centres undefined), for which the inhibition was -4.93%.

Take `COc1cccc(CNC(=O)[C@H]2CCCN2C(=O)[C@H]2CCCN2C(=O)c2ccc(F)cc2)c1`: the inhibition was 0.66%.

For `CCCCCCCCN1C(=O)[C@@H](CC(=O)NCCCC)C[C@@]2(C(=O)OC)C1=C[C@H](C(C)(C)C)O[C@@H]2C`, the inhibition was 0.05%.

As a reminder, the inhibition is the drop in the measured response relative to a control, in per cent.
